# Out of some 4,400 compounds screened, about 390 (8.9%) showed an effect of 50% or more. The entries come from a sample that favours strong results as a whole.
# Tested on: Trypanosoma brucei
# Experiment: DNDI: Inhibition of Human African Trypanosomiasis, SBRI 427, in vitro at 2 ug.mL-1
# Assay type: functional
row,Compound,% inhibition [%]
1,FC(F)(F)c1ccc(-c2nc(Cn3ccnc3)co2)cc1,-3
2,Cc1ccc(/C(=N/O)NCC(C)(C)C)c(OCc2cccc(F)c2)n1,96
3,O/N=C(/c1cccnc1Oc1ccc(F)cc1)N1Cc2ccccc2C1,4
4,COc1ccc(Oc2ncccc2/C(=N/O)NCc2cccc(OC)c2)cc1,-6
5,CCC(CC)N/C(=N\O)c1ccc(Oc2ccc(Cl)cc2)nc1,96
6,Fc1ccc(-c2nc(CNCC(c3ccccc3)c3ccccc3)co2)cc1,-33
7,C=CCN(Cc1coc(-c2ccccc2Cl)n1)C1CCCCC1,13
8,CC(C)COc1ncccc1/C(=N/O)NCc1ccco1,3
9,CC1CCN(/C(=N\O)c2ccc(Oc3c(F)c(F)cc(F)c3F)nc2)CC1,9
10,CCOc1ccccc1CN/C(=N\O)c1ccc(C)nc1Oc1ccc(F)cc1,20
11,Cc1ccc(/C(=N/O)n2ccnc2C)c(OCC(F)(F)F)n1,21
12,FC(F)(F)c1ccc(-c2nc(CN3CCN(C(c4ccccc4)c4ccccc4)CC3)co2)cc1,-3
13,Cc1ccc(/C(=N/O)NC2CCC(C)CC2)c(Oc2c(F)c(F)cc(F)c2F)n1 (stereo unspecified),22
14,CN(/C(=N\O)c1ccnc(Oc2cc(Cl)ccc2Cl)c1)C1CCCCC1,16
15,CCN(C)Cc1coc(-c2cccc(F)c2)n1,-10
16,COc1ccccc1Oc1ncccc1/C(=N/O)NCC1CC1,96
17,CCOc1ccccc1-c1nc(CN(c2ccccc2)C2CCCCC2)co1,-3
18,CCC(CC)N/C(=N\O)c1cccnc1Oc1ccccc1SC,99
19,O/N=C(\NCc1ccncc1)c1ccc(Oc2ccc3oc4ccccc4c3c2)nc1,-14
20,O/N=C(/c1ccnc(Oc2ccc(Cl)cc2)c1)N1CC=CCC1,8
21,Cc1ccccc1-c1nc(CN2CCC(N3CCCCC3)CC2)co1,14
22,CC1CN(Cc2coc(-c3ccc(C(F)(F)F)cc3)n2)CC(C)O1 (stereo unspecified),12

row,Compound,% inhibition [%]
1,Cc1ccccc1-c1nc(CN(C)C(C)c2ccccc2)co1 (stereo unspecified),13
2,CC1CCC(C)N1/C(=N\O)c1cccnc1Oc1ccc(F)cc1Cl (stereo unspecified),24
3,Cc1cn(Cc2coc(-c3ccccc3Br)n2)c(C)n1,25
4,COc1cc(CN(C)Cc2coc(-c3ccc(Cl)cc3Cl)n2)cc(OC)c1OC,0
5,CCOc1ccc(Oc2cc(/C(=N/O)NC3CCC(C)CC3)ccn2)cc1 (stereo unspecified),25
6,CSCCN/C(=N\O)c1cccnc1Oc1cccc2ccccc12,11
7,O/N=C(\NCc1c(F)cccc1F)c1ccc(Oc2ccc(Cl)cc2)nc1,6
8,N/C(=N\O)c1ccc(Oc2ccc3ccccc3c2)nc1,12
9,Cc1ccc(-c2nc(CN3CCN(C(=O)C4CCCO4)CC3)co2)cc1 (stereo unspecified),21
10,CN(Cc1coc(-c2ccc(Cl)cc2Cl)n1)Cc1ccco1,11
11,CSc1ccccc1Oc1ncccc1/C(=N/O)NCc1cccs1,28
12,O/N=C(/c1cccnc1OCc1cccc(F)c1)N1CCCc2ccccc21,-2
13,COc1ccc(-c2nc(CNCCCn3ccnc3)co2)cc1,6
14,CCOc1ccccc1-c1nc(CN(C)CC(C)C)co1,3
15,CSc1ccc(Oc2nc(C)ccc2/C(=N/O)NCC2CC2)cc1C,14
16,CSc1ccc(Oc2ncccc2/C(N)=N/O)cc1C,17
17,Cc1cccc(Oc2ncccc2/C(=N/O)NCc2ccncc2)c1C,5
18,Brc1ccccc1-c1nc(CNCc2cccc3ccccc23)co1,-1
19,CC1CC(C)CN(Cc2coc(-c3cccc4ccccc34)n2)C1 (stereo unspecified),28
20,COCCN/C(=N\O)c1cccnc1Oc1ccc(C)c2c1CCC2,80
21,CC(C)COc1ncccc1/C(=N/O)NC1CCC(C)CC1 (stereo unspecified),83
22,CN(Cc1ccco1)/C(=N\O)c1cccnc1Oc1ccc(Cl)cc1,4

row,Compound,% inhibition [%]
1,C=CCN1CCN(/C(=N\O)c2cccnc2Oc2ccc(Cl)cc2)CC1,7
2,CCOc1ccc(Oc2cc(/C(=N/O)NCc3ccc(OC)cc3)ccn2)cc1,-4
3,Cc1ccc(-c2nc(CNc3cc[nH]n3)co2)cc1,10
4,CCC(CC)N/C(=N\O)c1cccnc1OCC1CCCCC1,98
5,Cc1ccccc1-c1nc(CNC2CCN(Cc3ccccc3)C2)co1 (stereo unspecified),30
6,COc1ccc(-c2nc(CN(C)Cc3cccc4ccccc34)co2)cc1,-11
7,Cc1ccccc1CNCc1coc(-c2ccc(O)cc2)n1,1
8,CC1CCCC(NCc2coc(-c3ccccc3Br)n2)C1C (stereo unspecified),98
9,CCN(CCNCc1coc(-c2ccccc2Br)n1)c1cccc(C)c1,-30
10,CCOc1ccccc1-c1nc(CNC2CCCCCCCCCCC2)co1,99
11,CSc1ccc(Oc2nc(C)ccc2/C(=N/O)N2C(C)CCC2C)cc1C (stereo unspecified),23
12,CSc1ccc(Oc2nc(C)ccc2/C(=N/O)N2CCN(C3CCCC3)CC2)cc1C,13
13,Cc1ccc(/C(=N/O)NC2CCc3ccccc32)c(Oc2ccc(F)c(F)c2)n1 (stereo unspecified),20
14,CC(C)(C)CN/C(=N\O)c1ccnc(Oc2cc(Cl)ccc2Cl)c1,56
15,Cc1cc(C)cc(CN/C(=N\O)c2cccnc2Oc2cccc(C)c2C)c1,-13
16,CC(C)c1cccc(Oc2cc(/C(=N/O)N3CCN(C)CC3)ccn2)c1,4
17,CN(Cc1cccnc1)/C(=N\O)c1ccc(Oc2cc(Cl)ccc2Cl)nc1,-14
18,COCCN(Cc1coc(-c2ccccc2C)n1)C(C)C,-31
19,Cc1ccc(/C(=N/O)N2CCSCC2)c(Oc2ccc3ccccc3c2)n1,12
20,COCCN/C(=N\O)c1cccnc1OCC(C)C,-7
21,Fc1cccc(-c2nc(CN3CCCCCC3)co2)c1,5
22,Cc1ccc(/C(=N/O)N(C)Cc2ccco2)c(Oc2cccc3c2CCCC3)n1,-8

row,Compound,% inhibition [%]
1,CC(NCc1coc(-c2ccc(C(F)(F)F)cc2)n1)C1CCCCC1 (stereo unspecified),7
2,C=CCN1CCN(/C(=N\O)c2ccc(C)nc2Oc2ccc(C)cc2)CC1,30
3,CCOC(=O)C1CCCCN1Cc1coc(-c2cccc(OCC)c2)n1 (stereo unspecified),2
4,COc1cc2c(cc1OC)C(C(C)C)N(Cc1coc(-c3ccccc3Cl)n1)CC2 (stereo unspecified),3
5,Cc1ccccc1-c1nc(CN(C)C2CCN(Cc3ccccc3)C2)co1 (stereo unspecified),8
6,COc1ccc(Oc2ncccc2/C(=N/O)NC2CCCCC2)cc1,98
7,Cc1ccc(/C(=N/O)NC2CC(C)CC(C)(C)C2)c(Oc2ccc(Cl)cc2-c2ccno2)n1 (stereo unspecified),16
8,Cc1cccc(Oc2ncccc2/C(=N/O)N(C)C2CCCCC2)c1C,-1
9,CC(C)c1cccc(Oc2cc(/C(=N/O)N3Cc4ccccc4C3)ccn2)c1,67
10,CC(=O)c1ccc(N/C(=N\O)c2cccnc2Oc2ccccc2OCc2ccccc2)cc1,-2
11,CCCN(Cc1coc(-c2cc(OC)c(OC)c(OC)c2)n1)c1ccccc1,1
12,O/N=C(\NC1CCCC1)c1cccnc1Oc1ccc2c(c1)CCCC2,1
13,CC1=NCCN1/C(=N\O)c1cccnc1Oc1cccc(C(F)(F)F)c1,2
14,CC(NCc1coc(-c2cccc(F)c2)n1)C(C)(C)C (stereo unspecified),8
15,Fc1ccc(N2CCN(Cc3coc(-c4ccco4)n3)CC2)cc1,13
16,CN(C)CC(C)(C)CNCc1coc(-c2ccc(C(C)(C)C)cc2)n1,9
17,Cc1cn(Cc2coc(-c3ccc(C(C)(C)C)cc3)n2)c(C)n1,58
18,Cc1cccc(-c2nc(CNCc3ccc(C(C)(C)C)cc3)co2)c1,-9
19,CCC(C)(C)N/C(=N\O)c1ccc(C)nc1Oc1ccc(Cl)cc1,-12
20,COCCN/C(=N\O)c1ccnc(Oc2ccc(C)cc2C)c1,6
21,COc1ccc(Oc2nc(C)ccc2/C(=N/O)N2CCSC2)cc1,27
22,O/N=C(/c1ccnc(Oc2ccc(F)c(Cl)c2)c1)N1CCN(c2ccc(F)cc2)CC1,34

row,Compound,% inhibition [%]
1,COc1cc(-c2nc(CN3CCCCC3C)co2)cc(OC)c1OC (stereo unspecified),-4
2,CCOc1cccc(-c2nc(CN(CCC#N)C3CCCCC3)co2)c1,18
3,Cc1ccc2cccc(Oc3cc(/C(=N/O)NC4CCC(C)CC4)ccn3)c2n1 (stereo unspecified),94
4,CCOc1cccc(Oc2ncccc2/C(N)=N/O)c1,10
5,CCN(CCC#N)Cc1coc(-c2ccc(Cl)cc2Cl)n1,8
6,CC1CCC(N/C(=N\O)c2cccnc2Oc2c(F)cccc2F)CC1 (stereo unspecified),99
7,O/N=C(\NC1CCC1)c1cccnc1OCC1CCCCC1,99
8,CC(NCc1coc(-c2cccs2)n1)C1CCCCC1 (stereo unspecified),-3
9,COc1cc(C)ccc1Oc1nc(C)ccc1/C(=N/O)NCc1cc(C)cc(C)c1,98
10,CCN(Cc1ccccc1)Cc1coc(-c2ccccc2)n1,9
11,CC1CC(N/C(=N\O)c2cccnc2Oc2cc(Cl)ccc2Cl)CC(C)(C)C1 (stereo unspecified),99
12,Cc1cccc(Oc2nc(C)ccc2/C(=N/O)N2Cc3ccccc3C2)c1,3
13,CCOc1ccccc1-c1nc(CN(CC)CCN(CC)CC)co1,-5
14,Cc1cc(Oc2ccc(/C(=N/O)n3ccnc3)cn2)cc(C(C)C)c1,1
15,Cc1ccc(/C(=N/O)NCc2ccccn2)c(OCc2cccc(F)c2)n1,-1
16,Cc1ccc(Oc2nc(C)ccc2/C(=N/O)N(C)c2ccccc2)c(C)c1,41
17,Cc1ccc(Oc2cc(/C(=N/O)NCc3cccnc3)ccn2)c(C)c1,-3
18,Cc1ccc(Oc2cc(/C(=N/O)N3CCN(c4ccc(F)cc4)CC3)ccn2)c2c1CCC2,31

# Source: ChEMBL document CHEMBL1857833, “Screening and optimization of specific chemical series against human African Trypanosomiasis (HAT)”
